# Source: PubChem BioAssay (NCATS)
# Records with an inconclusive call do not appear. Entries that show only a call come without a potency. The source made the active and inactive calls. Calls come from the whole dose curve; as a rule, active = well fitted cell-killing curve with a large enough effect; inconclusive = small, poorly fitted or top-dose-only effect; inactive = flat fitted curve, though single readings scatter.
# Experiment: Cell Viability - LYMP2-024 (AID 988); note: nearly all actives have a fitted effect of over 60% in size
# Settings: LYMP2-024 lymphoblastoid cell viability; series mostly up to 92.2 µM
# How it was run: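 Cytotoxicity was taken as a decrease in ATP (CellTiter-Glo luminescence) after 24 hr compound exposure at 37 C of LYMP2-024 lymphoblastoid cells, 2500 cells/well. Concentration-response data were fitted to the Hill equation to give AC50.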
row,SMILES,Potency
1,CC(C)N(C)C,inactive
2,CC#N,inactive
3,O=Cc1c(Cl)cccc1Cl,inactive
4,Nc1nc2ccccc2[nH]1,inactive
5,C=C(C)OC(C)=O,inactive
6,CCOCCOCC,inactive
7,CNc1ccc([N+](=O)[O-])cc1,inactive
8,O=P(O)(OCc1ccccc1)OCc1ccccc1,inactive
9,C=C(C)C1CC=C(C)C(OC(C)=O)C1 (centres undefined),inactive
10,Oc1c(Cl)ccc(Cl)c1Cl,inactive
11,C=C(C)C(=O)OCCCCCC,inactive
12,Cc1ccc2ccccc2c1[N+](=O)[O-],inactive
13,Cc1cscn1,inactive
14,CCOC(=O)OCC,inactive
15,C=CCCCCCC,inactive
16,C=C(C)C(=O)OCC(C)C,inactive
17,O=Cc1ccc(C(=O)O)cc1,inactive

row,SMILES,Potency
1,COc1ccc(N=[N+]([O-])c2ccc(OC)cc2)cc1,inactive
2,CC(C)=CCl,inactive
3,Cc1ccc(CO)cc1,inactive
4,COc1cccc2sc(N)nc12,inactive
5,CCCCCCCCC/C=C/CC1CC(=O)OC1=O (centres undefined),inactive
6,NC(=O)NC(N)=O,inactive
7,CN(C)CCCNCCCN,inactive
8,Cc1ccc2ncccc2c1,inactive
9,Cc1cccc(C)c1,inactive
10,O=C(O)c1cc(Cl)cc(Cl)c1,inactive
11,CC(CCl)OC(C)CCl (centres undefined),inactive
12,CCCCC(CC)COC(=O)CCCCC(=O)OCC(CC)CCCC (centres undefined),inactive
13,CCCCN(CCO)CCCC,inactive
14,Nc1cc(Cl)c(N)c(Cl)c1,inactive
15,CC(C)(c1cc(Br)c(OCC(Br)CBr)c(Br)c1)c1cc(Br)c(OCC(Br)CBr)c(Br)c1 (centres undefined),inactive
16,C=Cc1ccccc1C=C,inactive
17,C/C=C1\CC2C=CC1C2 (centres undefined),inactive
